Only some compounds are listed: those with a hit (about 3.5% of all), similar ones and a draw of the others.
Pf apPOL block – Pf-apPOL inhibitors, biochemical, fluorescence | inhibition, % at 10 µM | Plasmodium falciparum apicoplast DNA polymerase (apPOL) | 210,000 compounds, 0.25% hits | AID 1794808, 2022 | Recombinant Pf-apPOL, molecular beacon fluorescence, 1.5 h
mHTT-CaM PPI inh – mutant huntingtin-calmodulin interaction inhibitors – biochemical, AlphaScreen, primary screen; P42858; AlphaScreen His-mHTT/GST-CaM binding, luminescence; inhibition, % at 15 µM; 190,000 compounds, 3.6% hits;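 also: 0% = both proteins with DMSO and 100% = one protein alone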
Starred values were filed as active, the others as inactive; / = no result given; ! = not confirmed by another sample. Rule as the data show it: active = inhibition above about 50%; inactive = the rest.

SMILES	Pf apPOL block	mHTT-CaM PPI inh
O=c1c(CN2CCOCC2)coc2ccc(Cl)cc12	-5	-9
O=C(c1cccc2[nH]ccc12)N1CCC(Nc2cccnc2)C1 (stereo not drawn)	1	6
Cc1ccnc(N2CCC(C(=O)NCCN3CCCCC3)CC2)n1	0	1
CC1C(=O)N(Cc2cn(CCC3OCCO3)nn2)CCS(=O)(=O)N1Cc1ccc(-c2ccc(Cl)c(Cl)c2)cc1 (stereo not drawn)	-16	96*
O=c1[nH]c(-c2ccc3c(c2)OCO3)cn1-c1ccccc1	0	7
CCn1ccc2oc(C)c(C(=O)N3CCN(c4cc(C)ccc4C)CC3)c2c1=O	-2	85*
Cc1cc2c(cc1C)NC(CC(=O)Nc1ccccc1OC(F)F)C(=O)N2 (stereo not drawn)	5	50*!
COc1ccc(/C=C2\N=C(c3cccc(C)c3)OC2=O)cc1	-1	-1
Cc1ccc(SCC(=O)N2CCN(c3ccccc3)CC2)cc1	7	-4
COc1ccc(C2=NOC(C(=O)Nc3cccc(C(C)=O)c3)C2)cc1 (stereo not drawn)	0	-5
Cc1cccc(C2CC(C(=O)N3CCSCC3)CN(Cc3ccccc3)C2)c1 (stereo not drawn)	3	77*
O=C1Nc2ccc(F)cc2/C1=C\c1c(Cl)cccc1Cl	-3	100*
O=C(O)CN1C(=O)C(=C2OC(=O)c3ccccc32)SC1=S	49	8
O=S(=O)(c1cccc2cccnc12)N1CCCC1	-3	-2
CCN(CC1CC(c2cccc(F)c2)=NO1)C(=O)C1CCC1 (stereo not drawn)	-5	-4
COc1cccc(NC(=O)N2CCCC2c2ccccc2F)c1 (stereo not drawn)	-5	-6
COC(=O)c1ccccc1S(=O)(=O)N1CCC(c2noc(-c3cccc(F)c3)n2)CC1	-8	-22
CCOc1ccc(N=c2scc(-c3ccc(F)cc3)n2CCCO)cc1	-7	31
Cc1oc(C2CCN(C(=O)c3cc4ccccc4[nH]3)CC2)nc1C(=O)N(C)C	-3	17
CCCCOc1ccc(C2C3CCCC=C3C(C#N)=C(N)C2(C#N)C#N)cc1 (stereo not drawn)	1	55*
Cc1cccc(N2CCN(CN3C(=O)C(=O)c4cc([N+](=O)[O-])ccc43)CC2)c1	0	12
Cc1ccc(-n2nc3c(c2NC(=O)c2ccc(Br)o2)CSC3)cc1	-6	47
O=C(Nc1cccc(C(F)(F)F)c1)c1cc2cc(Br)ccc2oc1=O	2	1
COc1ccc(C2/C=C\CN(C(=O)C3CCCC3)[C@@H](C)C(=O)N2Cc2ccc(F)cc2)cc1 (stereo partly drawn)	-2	43
Cn1nc(C(=O)NCc2ccccc2)c2c1CCN(C(=O)COc1ccc(Cl)cc1)C2	-7	87*
SMILES	Pf apPOL block	mHTT-CaM PPI inh
Cc1ccccc1NC(NC(=O)c1cc([N+](=O)[O-])cc([N+](=O)[O-])c1)C(Cl)(Cl)Cl (stereo not drawn)	-2	53*
COCCCN1COc2ccc3c(=O)c(Oc4ccc(C(=O)OC)cc4)c(C)oc3c2C1	-19	3
Cc1ccc(NC(NC(=O)Nc2ccccc2)C(Cl)(Cl)Cl)cc1 (stereo not drawn)	-1	85*
CCOc1ccc(C(=O)Nc2ccc(OC)cc2)cc1[N+](=O)[O-]	7	0
COc1cc(/C=C2\C(=O)NN(c3ccc(I)cc3)C2=O)cc(OC)c1O	-3	61*
O=C(O)CC1c2ccccc2Oc2ccccc21	-1	-6
CC1(C)CC(=O)C(C(C2=C(O)CC(C)(C)CC2=O)c2cccc(OCc3ccccc3)c2)C(=O)C1 (stereo not drawn)	1	16
COc1ccc(-c2c(C)oc3cc(O)ccc3c2=O)cc1	62*	-5
Cc1ccc(C(=O)N/C(=C\c2ccco2)C(=O)N2CCN(c3ccccn3)CC2)cc1C	-5	70*
COc1cc([N+](=O)[O-])cc2c1NC(C(C)C)C1CC=CC21 (stereo not drawn)	-4	16
Fc1ccc(C2CC(c3ccccc3Cl)Nc3ncnn32)cc1 (stereo not drawn)	2	5
O=c1c(=Cc2ccc(Cl)cc2)sc2nc(-c3ccc(Cl)cc3)nn12	15	/
O=C(c1cccs1)N1CCN(c2cc(N3CCCCC3)c(F)cc2[N+](=O)[O-])CC1	-5	51*
CCOc1ccccc1N1CCN(C(=O)c2ccc(Cl)cc2)C(C)C1=O (stereo not drawn)	-3	-5
Cc1ccc(NS(=O)(=O)c2ccc3nc(-c4ccccc4)[nH]c3c2)c(C)c1	-8	6
CCN(CC)C(=O)CC[C@H]1CC[C@]2(CCCN(C(=O)c3ccno3)C2)O1	-9	-6
COc1cccc(NC(=O)CSc2nnc3ccccn23)c1	4	-8
CCn1nccc1C(=O)N1CCCCC1CCN1CCCC1 (stereo not drawn)	-9	-1
COc1ccc(C(=O)Nc2cc(OC)cc3cccnc23)cc1	4	-9
Cc1ccc(Nc2cc(C)nc3ccnn23)cc1	1	-5
CC1(C)CC(=O)C2=C(C1)N=C1c3ccccc3C(=O)C1C2c1ccc(Cl)cc1 (stereo not drawn)	-3	68*
O=C(CCSc1ccc(Cl)cc1)Nc1ccc2c(c1)OCCO2	-4	-10
O=C(Nc1nc(-c2cc3ccccc3oc2=O)cs1)c1ccc(F)cc1	-2	-1
COc1ccc(-c2nc3cc(C)ccn3c2NC(=O)C2CCCC2)cc1	7	31
Cn1c(N2CCC(C(=O)N3CCN(c4ccccn4)CC3)CC2)cc(=O)n(C)c1=O	-4	29
SMILES	Pf apPOL block	mHTT-CaM PPI inh
CCCC1c2ccc(C)n2CCN1C(=O)Nc1ccc(F)c(Cl)c1 (stereo not drawn)	2	90*
O=C(NCCCN1CCCc2ccccc21)C1CCc2nc(N3CCOCC3)ncc2C1 (stereo not drawn)	-6	30
Clc1ccc(C2=CC(c3ccccc3Cl)n3ncnc3N2)cc1 (stereo not drawn)	-2	13
COC(=O)c1cnc2nc(C)ccc2c1Nc1ccc(Cl)cc1F	-3	38
O=C(NC(c1cccs1)c1ccc2cccnc2c1O)C1CCCCC1 (stereo not drawn)	-14	97*
O=C(CC1CCN(C(=O)c2ccccc2)CC1)NCc1ccccc1	-6	-6
CC(C(=O)NC1CCCCC1)C1CCN(S(=O)(=O)c2cccs2)CC1 (stereo not drawn)	4	-14
Nc1sc(SCC(=O)NCc2ccc(F)cc2)nc1-c1ccccc1	-3	91*
COc1ccc(CN(CCC2(C(C)C)CCOC(C)(C)C2)C(C)=O)cc1OC (stereo not drawn)	0	15
COc1ccc(-c2coc3c2c(C)cc2oc(=O)c4c(c23)CCC4)cc1	86*	4
Cc1ccccc1-n1nc2c(c1NC(=O)C13CC4CC(CC(C4)C1)C3)CSC2	-7	0
Cc1cccc(S(=O)(=O)N2CCCC(C)(C(=O)NCc3ccccc3)C2)c1 (stereo not drawn)	-4	-1
O=C1CN(C(=O)Cc2ccc(F)cc2)C(c2ccc(F)cc2)c2cc(Br)ccc2N1 (stereo not drawn)	-4	29
COc1c(O)cc2c(c1O)C1OC(CO)C(O)C(O)C1OC2=O (stereo not drawn)	-10	/
CC(C)C(=O)N1CCc2c(c(C(=O)NCc3ccc4c(c3)OCO4)nn2C)C1	-14	6
Cc1cccnc1NC(=O)C(C)Oc1cccc(Cl)c1 (stereo not drawn)	5	0
O=c1[nH]nc(SCc2cccc(Oc3ccccc3)c2)c(=O)[nH]1	72*	7
O=[N+]([O-])c1ccc(CSc2ccccn2)cc1	0	/
O=[N+]([O-])c1cccc(C2N(c3ccccc3)CCN2c2ccccc2)c1	-3	/

High-throughput results: PubChem BioAssay, University of Kansas High Throughput Screening Laboratory
